Test: enhancers of NK cell killing of ovarian tumor cells, primary screen, imaging, OVCAR3, primary NK cells, calcein-AM imaging (AID 1508625);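 note: compound given to NK cells 16 h before adding targets at 1.5 to 1 ratio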
Conditions: OVCAR3 lysis by primary NK cells, at 5 µM; z-score: measured here: robust Z-score, single-point normalisation

O=C(Nc1ccc2c(c1)CCC2)c1ccc2c(=O)n(C3CCCCC3)c(=S)[nH]c2c1
corrected activity, negative = more killing: -2.41% | z-score: -0.766

Cc1nc2ccc3nc(NC(=O)c4cc([N+](=O)[O-])ccc4Cl)sc3c2s1
corrected activity, negative = more killing: -2.51% | z-score: -0.528

CCOC(=O)c1c(NC(=O)c2cc([N+](=O)[O-])ccc2N2CCCCCC2)sc2c1CCCC2
corrected activity, negative = more killing: -2.4% | z-score: -0.744

NC(C(=O)O)C(O)c1cccc([N+](=O)[O-])c1 (configuration not stated)
corrected activity, negative = more killing: -0.723% | z-score: -0.224

COc1ccccc1CNC(=O)C(C)Oc1cccc(Cl)c1 (configuration not stated)
corrected activity, negative = more killing: -1.41% | z-score: -0.785

CC1=C(C(=O)OC(C)C(C)(C)C)C(c2ccccc2)NC(=O)N1 (configuration not stated)
corrected activity, negative = more killing: -4.55% | z-score: -1.71

Cc1cc(=O)oc2ccc(Oc3ccc(C#N)cc3[N+](=O)[O-])cc12
corrected activity, negative = more killing: -0.59% | z-score: -0.183

COc1ccccc1CNCc1ccccn1
corrected activity, negative = more killing: -2.41% | z-score: -0.766

COc1ccccc1Nc1ncc(C(=O)N2CCC(Cc3ccccc3)CC2)c2ccccc12
corrected activity, negative = more killing: -5.51% | z-score: -1.37

O=C(NCc1ccccn1)c1sc2cc([N+](=O)[O-])ccc2c1Cl
corrected activity, negative = more killing: -2.44% | z-score: -0.775

CC(C)NC1CCCc2c1[nH]c1ccc([N+](=O)[O-])cc21 (configuration not stated)
corrected activity, negative = more killing: -0.558% | z-score: -0.244

Cc1ccc(-c2cc(C(=O)NN=Cc3cccnc3)[nH]n2)cc1
corrected activity, negative = more killing: -3.53% | z-score: -1.54

CCCCOc1ccc(CN2CCN3CCCC3C2C)cc1 (configuration not stated)
corrected activity, negative = more killing: -3.8% | z-score: -1.66

COc1cc(NC(=O)c2cc(Cl)cc(Cl)c2OC)ccc1NC(=O)c1ccccc1Cl
corrected activity, negative = more killing: -1.43% | z-score: -0.797

NC(=O)c1ccccc1NC(=O)c1ccc(-c2cccc(Cl)c2)o1
corrected activity, negative = more killing: -6.51% | z-score: -1.94

COc1cccc(Nc2ncnc3sc(C)c(S(=O)(=O)N4CCC(C)CC4)c23)c1
corrected activity, negative = more killing: -2.61% | z-score: -0.65

Reference: PubChem BioAssay AID1508625 (Wald Lab, School of Medicine, Case Western Reserve …, 2021)
